The values below come from PubChem BioAssay (NCI).

This is part of a sample that, as a whole, favours compounds with a hit. Of some 83,000 tested, about 20% had one in any assay.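 Interpretation: 100, growth as untreated; towards 0, rising growth inhibition; 0, no net growth; 0 to -100, cell death. Compounds scoring below 10 were considered active.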 Values without a mark were called inactive. Activity calls are given as the source filed them.

Test in all cases: NCI-60 one-dose screen, 48 h (100 = growth as untreated, 0 = no growth, -100 = all killed)
Experiment [1] deals with NCI-H23 lung. Conditions: 10 µM unless noted.
The test system of experiment [2] is NCI-H226 lung. Conditions: 10 µM unless noted.
For experiment [3], the system named is NCI-H322M lung. Conditions: 10 µM unless noted.
Experiment [4] relates to HOP-62 NSCLC. Conditions: 10 µM unless noted.
The subject of experiment [5] is NCI-H460 lung. Conditions: 10 µM unless noted.
Experiment [6] deals with HOP-92 NSCLC. Conditions: 10 µM unless noted.
In experiment [7] the test system is NCI-H522 lung. Conditions: 10 µM.
Experiment [8] relates to 786-0 renal. Conditions: 10 µM unless noted.
Experiment [9] concerns COLO 205 colon. Conditions: 10 µM unless noted.
Experiment [10] relates to DU-145 prostate. Conditions: 10 µM unless noted.
Experiment [11] deals with K-562 leukemia. Conditions: 10 µM unless noted.
Experiment [12] relates to MALME-3M melanoma. Conditions: 10 µM unless noted.
Experiment [13] relates to MDA-MB-231 breast. Conditions: 10 µM unless noted.
The subject of experiment [14] is RXF 393 renal. Conditions: 10 µM unless noted.
In experiment [15] the test system is SF-268 CNS. Conditions: 10 µM unless noted.
For experiment [16], the system named is SF-295 CNS. Conditions: 10 µM unless noted.
Experiment [17] relates to SF-539 CNS. Conditions: 10 µM unless noted.
For experiment [18], the system named is UACC-257 melanoma. Conditions: 10 µM unless noted.
Experiment [19] concerns M14 melanoma. Conditions: 10 µM unless noted.

As for `CCN1CC2=C(Nc3nc(SC)[nH]c(=O)c3C2c2cc(OC)c(OC)c(OC)c2)/C(=C/c2cc(OC)c(OC)c(OC)c2)C1` (configuration not stated), the growth in experiment [1] was 99.2%; in experiment [2] it was 98.5%; in experiment [3], 95.2%; in [4], 104%; in [5], 106%; in [6], 81.6%. Further, the growth is 81.2% in experiment [7]; 96.9% in experiment [8]; 113% in experiment [9]; 112% in [10]; 90.9% in experiment [11]; 112% in experiment [12]. Further, the growth was 104% in experiment [13]; 106% in [14]; 110% in [15]; 100% in experiment [16]; 104% in experiment [17]; 97% in experiment [18]. Further, the growth in experiment [19] is 114%.
In the case of `CCCCc1ccc(C(N)=O)nc1`, the growth in [1] was 102%; in experiment [2], 86.5%; in experiment [3] it was 103%; in [4], 99.3%; in experiment [5], 108%; in experiment [6], 62.5%. Moreover, the growth in experiment [7] is 85.3%; in experiment [8] it was 92.6%; in experiment [9] it was 118%; in [10] it was 102%; in experiment [11], 109%; in experiment [12] it was 108%. Besides, the growth was 102% in experiment [13]; 103% in experiment [14]; 101% in experiment [15]; 109% in experiment [16]; 105% in experiment [17]; 97.8% in experiment [18]. In addition, the growth in experiment [19] is 100%.
As to `CN[C@@H]1C(OC2[C@H](O[C@H]3[C@H](O)[C@@H](O)[C@H](N=C(N)N)[C@@H](O)[C@@H]3N=C(N)N)OC(C)[C@]2(O)CO)OC(CO)C(O)C1O` (some centres not stated), the growth in [1] was 103%; in experiment [2], 108%; in experiment [3], 111%; in [4] it was 107%; in experiment [5], 113%; in experiment [6] it was 118%. Also, the growth in experiment [7] was 112%; in experiment [8] it was 106%; in [9], 109%; in experiment [10], 109%; in experiment [11], 113%; in [12] it was 106%. Further, the growth is 104% in [13]; 114% in [14]; 118% in [15]; 103% in experiment [16]; 109% in experiment [17]; 107% in [18]. The growth in [19] is 112%.
Turning to `O=C(O)CCC(=O)OC[C@@H](NC(=O)C(Cl)Cl)[C@H](O)c1ccc([N+](=O)[O-])cc1`, the growth is 98.4% in [1]; 89.3% in experiment [2]; 99.5% in experiment [3]; 98.5% in experiment [4]; 111% in experiment [5]; 86.7% in experiment [6]. The growth was 91.7% in experiment [7]; 93.7% in experiment [8]; 99.4% in [9]; 110% in experiment [10]; 98.6% in experiment [11]; 96% in [12]. The growth in [13] is 103%; in [14], 104%; in experiment [15] it was 109%; in experiment [16], 101%; in experiment [17], 100%; in experiment [18], 104%. Besides, in experiment [19], the growth was 98%.
Turning to `C#C[C@]1(O)CCC2C3CCc4cc(O)ccc4C3CC[C@@]21C` (some centres not stated), the growth in experiment [1] was 62.4%; in [2] it was 81.3%; in experiment [3], 81.4%; in experiment [4], 35.4%; in experiment [5], 17.5%; in experiment [6], 75.3%. The growth was 10.6% in experiment [7]; 44.3% in [8]; 41.1% in [9]; 60.8% in experiment [10]; 12.7% in experiment [11]; 43% in experiment [12]. For the same compound, the growth is 66.7% in experiment [13]; 51.5% in experiment [14]; 47.7% in experiment [15]; 22.6% in experiment [16]; 21% in experiment [17]; 75.2% in experiment [18]. The growth in experiment [19] was 20.4%.
Turning to `Nc1nc(SCc2cccnc2)c2ncn(C3OC(CO)C(O)C3O)c2n1` (configuration not stated), the growth was 97.9% in experiment [1]; 94.9% in experiment [2]; 108% in experiment [3]; 85.7% in experiment [4]; 96.6% in experiment [5]; 78.1% in experiment [6]. For the same compound, the growth in experiment [7] was 102%; in experiment [8] it was 103%; in experiment [9], 114%; in experiment [10], 113%; in experiment [11], 113%; in experiment [12], 92.4%. For the same compound, the growth in [13] is 94.7%; in [14], 101%; in experiment [15], 90.6%; in experiment [16], 99.1%; in [17], 95.1%; in experiment [18], 92.7%. For the same compound, the growth in experiment [19] is 97.8%.
For `COc1cc(/C=C2\SC(N3CCCCC3)=NC2=O)ccc1OCCCCCCOc1ccc(/C=C2\SC(N3CCCCC3)=NC2=O)cc1OC`, the growth in experiment [1] was 5.35% (active); in [2], -20.1% (active); in experiment [3], 48.3%; in experiment [4], 6.62% (active); in [5], -45.4% (active); in experiment [6], 32.2%. Also, the growth in experiment [7] was -11.5% (active); in experiment [8], 50.5%; in [9], 0.374% (active); in experiment [10] it was -7% (active); in experiment [11], 3.85% (active); in experiment [12], 5.59% (active). In addition, the growth is 20.9% in experiment [13]; -44.3% (active) in [14]; -1.61% (active) in experiment [15]; 4.37% (active) in [16]; -1.19% (active) in experiment [17]; -0.986% (active) in [18]. Besides, the growth in [19] is 13.1%.
For the compound `CC1CN(/N=C/c2ccc([N+](=O)[O-])o2)C(=N)O1` (configuration not stated), the growth is 97.1% in experiment [1]; 96.3% in experiment [2]; 117% in [3]; 103% in [4]; 96% in experiment [5]; 88.8% in experiment [6]. Besides, the growth is 87.8% in experiment [7]; 108% in experiment [8]; 113% in experiment [9]; 121% in experiment [10]; 108% in experiment [11]; 78.8% in experiment [12]. Further, the growth was 102% in [13]; 102% in [14]; 90.1% in experiment [15]; 88.9% in experiment [16]; 96.9% in [17]; 99.5% in [18]. Besides, in [19], the growth is 106%.
